{
  "source": "PubChem BioAssay (NCI)",
  "note": "Compounds without any hit were thinned out: in the full panel of roughly 83,000, 20% have a hit.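 In brief: 96-well plates, 48 h treatment, single concentration, percent growth endpoint.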 Active and inactive are the calls of the source. Rule for the calls: active = growth percent below 10; inactive = the rest.",
  "data": [
    {"tested_on": "HL-60(TB) leukemia", "test": "NCI-60 one-dose screen, 48 h (100 = growth as untreated, 0 = no growth, -100 = all killed)", "conditions": "10 µM unless noted", "values": [
      {"smiles": "COC(=O)c1c2c(n3ccccc13)C(=O)c1ccccc1C2=O", "growth": "58.6% (inactive)"},
      {"smiles": "S=C1SCN(CCc2ccccc2)CN1CCc1ccccc1", "growth": "89.7% (inactive)"},
      {"smiles": "C=C1C(=O)O[C@H]2[C@H]1CC/C(COC(=O)/C=C\\C(=O)NCc1ccc(Cn3c(=O)sn(CCI)c3=O)cc1)=C\\CC[C@@]1(C)O[C@@H]21", "growth": "-34.7% (active)"},
      {"smiles": "CN1CCN(c2ccc3cc(-c4nc5ccccc5[nH]4)c(=O)oc3c2)CC1", "growth": "73% (inactive)"},
      {"smiles": "Cc1ccc2c(c1)C(=O)/C(=C/c1ncc([N+](=O)[O-])n1C)O2", "growth": "-13% (active)"},
      {"smiles": "O=C(/C=C/c1sc(Cl)nc1Cl)c1ccc(F)cc1", "growth": "61.2% (inactive)"},
      {"smiles": "COC(=O)c1ccc2c(c1)c1c(C)c3ccncc3c(C)c1n2C", "growth": "32.5% (inactive)"},
      {"smiles": "Cc1nc2cc(O)c(O)cc2cc1Oc1ccc(NC(=O)Nc2ccc(Cl)c(Cl)c2)cc1", "growth": "96.8% (inactive)"},
      {"smiles": "CCN(CC)c1ccc(Nc2ccc(CC(=O)c3ccccc3)cc2)cc1", "growth": "97.9% (inactive)"},
      {"smiles": "Nc1ccc(-c2csc(-n3[nH]c(=O)ccc3=O)n2)cc1", "growth": "97.1% (inactive)"},
      {"smiles": "Nc1ccc(Cl)cn1", "growth": "100% (inactive)"},
      {"smiles": "Cc1cc(O)c(C(C)(C)C)cc1Sc1cc(C(C)(C)C)c(O)cc1C", "growth": "-20.9% (active)"},
      {"smiles": "CCOC(=O)c1c(C=O)nc2ccccc2c1/C=C/c1ccc(Cl)cc1", "growth": "69.7% (inactive)"},
      {"smiles": "Cc1cc(N2CCCC2)nc(N(CCCNc2ccnc3cc(Cl)ccc23)Cc2ccccn2)n1", "growth": "23.4% (inactive)"},
      {"smiles": "CCCCS(=O)(=O)c1cc(Nc2ccc(O)c3c2C(=O)c2ccccc2C3=O)ccc1C", "growth": "75% (inactive)"},
      {"smiles": "Clc1ccc2c(c1)C(c1c[nH]c3ccccc13)(c1c[nH]c3ccccc13)CCO2", "growth": "82% (inactive)"},
      {"smiles": "O=C1O[C@H]([C@H](O)CO)C(O)=C1O", "growth": "99.5% (inactive)"},
      {"smiles": "CSCCC(NC(=O)C(Cl)Cl)C(=O)O", "note": "(stereo not given)", "growth": "98.1% (inactive)"},
      {"smiles": "c1ccc2[nH]c(-c3ccc(OCCCCCOc4ccc(-c5nc6ccccc6[nH]5)cc4)cc3)nc2c1", "growth": "-45.7% (active)"},
      {"smiles": "CC(C)(C)CC(C)(C)Cc1ccc(OCCOCC[N+](C)(C)Cc2ccccc2)cc1", "growth": "-52.6% (active)"},
      {"smiles": "COc1ccc2c(c1)OC13Oc4cc(OC)ccc4C=C1CCCC3=C2", "growth": "7.56% (active)"},
      {"smiles": "CC(=O)OCCc1ccccc1", "growth": "92% (inactive)"},
      {"smiles": "COc1c(C)cnc(CSc2nc(-c3ccc(C)cc3)cn2-c2ccc(Cl)cc2)c1C", "growth": "95.8% (inactive)"},
      {"smiles": "CCOc1cc(/C=C/C(=O)C(C(=O)/C=C/c2ccc(OC(=O)CNc3nnc(C)s3)c(OCC)c2)C(=O)CNc2nnc(C)s2)ccc1OC(=O)CNc1nnc(C)s1", "growth": "-46.4% (active)"},
      {"smiles": "O=C(COC(=O)[C@H](C[Se][Se]C[C@H](NC(=O)c1ccc(Br)cc1F)C(=O)OCC(=O)c1ccc(F)cc1)NC(=O)c1ccc(Br)cc1F)c1ccc(F)cc1", "growth": "-45.3% (active)"},
      {"smiles": "Cc1cccc(CN(Nc2ccccc2)c2ccccc2)n1", "growth": "91.9% (inactive)"},
      {"smiles": "CC/C=C\\C/C=C\\C[C@H]1C/C=C2/C(=O)C=C[C@@H]2C/C=C\\CCC(=O)O1", "growth": "1.1% (active)"},
      {"smiles": "O=S(=O)(O)C(C(I)I)S(=O)(=O)O", "growth": "109% (inactive)"},
      {"smiles": "COc1ccc(Cn2c(SC)nc(=O)n(Cc3ccc(Cl)cc3)c2=O)cc1", "growth": "94.2% (inactive)"},
      {"smiles": "COc1ccc(/C(=C\\c2cc(OC)c(OC)c(OC)c2)C(=O)N2CCNCC2)cc1", "growth": "98% (inactive)"},
      {"smiles": "CCCc1cc(CCC)n2nc(N)nc2n1", "growth": "105% (inactive)"},
      {"smiles": "C#CCn1c2c(c3ccccc31)C[C@]1(C)[C@H]3CC[C@@H]4[C@@H]5C(=CCC[C@H]5C(=C)C)CC[C@@]4(C)[C@]3(C)CC[C@H]1C2(C)C", "growth": "101% (inactive)"},
      {"smiles": "COc1ccc(S(=O)(=O)N2CC3(COC3)C2)cc1NC(=O)c1[nH]c(C)c2c1CCCCC2=O", "growth": "-11% (active)"},
      {"smiles": "O=C1Nc2cc(-c3cccc(O)c3)ccc2/C1=C/c1ccc[nH]1", "growth": "6.76% (active)"},
      {"smiles": "N#Cc1cnc2cc(OC[C@@H](O)CO)c(NC(=O)C3CCCC3)cc2c1Nc1ccc(OCc2cccc(F)c2)c(Cl)c1", "growth": "-28.8% (active)"},
      {"smiles": "COc1ccc2nc3cc(Cl)ccc3c(Nc3ccc(O)cc3)c2c1", "growth": "44.2% (inactive)"},
      {"smiles": "CN(C)c1ccc(/C=N/Nc2nnc3n2N=C(c2ccc(Cl)cc2)CS3)cc1", "growth": "91.4% (inactive)"},
      {"smiles": "COc1cc(NC(C)CN(CC(C)C)C(C)C)c2ncccc2c1", "note": "(stereo not given)", "growth": "101% (inactive)"},
      {"smiles": "C#CCNC(=S)N/N=C(\\C)c1ccccn1", "growth": "-18.6% (active)"},
      {"smiles": "C/C=C/C1=CN2C(=O)c3cc(OC4OC(C)C(NC)C(C)(O)C4O)c(C)cc3N=C[C@@H]2C1", "note": "(stereo not given in full)", "growth": "-4.41% (active)"}
    ]}
  ]
}
